{"source": "PubChem BioAssay (Tox21)", "note": "Results filed as inconclusive are left out. Where a call stands in place of a potency, no number is given. Calls of active or inactive are those of the source. Calls come from the whole dose curve; as a rule, active = well fitted activation curve with a large enough effect in the repeat runs; inconclusive = weak or mixed curves, or effect the other way; inactive = no such curve, though single readings can be large or run the other way. Potency is the fitted concentration of half-maximal effect.", "data": [{"test": "qHTS assay to identify small molecule agonists of the retinoic acid receptor (RAR) signaling pathway (AID 1159553)", "details": "C3RL4 RARE luciferase reporter, agonist, 6 h; series mostly up to 73.3 µM", "excerpt": "National Center for Advancing Translational Sciences [NCATS] NIH Chemical Genomics Center [NCGC] U.S. Environmental Protection Agency [EPA] National Institutes of Environmental Health Sciences [NIEHS] National Toxicology Program [NTP] Assay overview: All-trans Retinoic acid (atRA) is the potent natural metabolite of retinol and plays an important role in normal embryonic development and maintenance of cellular phenotype in adult animals. atRA is the activating ligand for the retinoic acid receptors (RARs) which form heterodimers with retinoid X receptors (RXRs) on the retinoic acid response element (RARE). Through activation of the RAR/RXRs nuclear receptors, atRA regulates the transcription of a large number of protein-coding genes and regulatory RNAs. Intracellular levels of atRA are controlled by the retinol signaling pathway (RSP) that regulates the biosynthesis and catabolism of atRA to maintain physiological levels. Chemicals that interfere with the RSP can cause abnormal intracellular levels of atRA and therefore are potential developmental toxicants. To assess compounds for the potential adverse effect on embryonic development through interfering with retinol signaling, a cell-based RARE luciferase reporter gene assay was used. C3RL4 cell line (OARSA/CFSAN/FDA, Laurel, MD) was used to screen Tox21 10K compound library for identifying activators of the RSP.\nAssay Protocol Summary: C3RL4 cells were seeded at 1,000/well in 5 uL of assay medium into white solid 1,536-well tissue culture plates (Greiner Bio-One North America Inc. Monroe, NC) using a Multidrop Combi (Thermo Scientific, Waltham, MA) dispenser. After incubation at 37 C and 5% CO2 for an overnight, 23 nL of compounds dissolved in DMSO, positive control or DMSO only were transferred by a Pintool station (Kalypsys, San Diego, CA). After 6 hr incubation at 37 C and 5% CO2, 5 uL of Amplite Luciferase reagent (AAT Bioquest Inc. Sunnyvale, CA) was added to each assay plate using a Flying Reagent Dispenser (FRD) (Aurora Discovery, San Diego, CA). Luminescence was quantified on a ViewLux plate reader (PerkinElmer, Waltham, MA) after 30 min incubation at room temperature.", "values": [{"smiles": "C=C(C)C(=O)OCCO", "Potency": "inactive"}, {"smiles": "CC[N+](C)(CC)CCOC(=O)C(O)(c1ccccc1)C1CCCCC1", "note": "(stereo not given)", "Potency": "inactive"}, {"smiles": "CCc1c(C(=O)NN2CCCCC2)nn(-c2ccc(Cl)cc2Cl)c1-c1ccc(Br)cc1", "Potency": "inactive"}, {"smiles": "Nc1ccc(S(=O)(=O)Nc2ccccc2)cc1", "Potency": "inactive"}, {"smiles": "COc1cc(Cl)c(OC)cc1N", "Potency": "inactive"}, {"smiles": "COc1cc2c(cc1OC)C(C(C(=O)N(CCc1ccc(OC)c(OC)c1OC)CCc1ccc(OC)c(OC)c1OC)c1ccccc1)=NCC2", "note": "(stereo not given)", "Potency": "inactive"}, {"smiles": "CCCCC(CC)COC(=O)COc1ccc(Cl)cc1Cl", "note": "(stereo not given)", "Potency": "inactive"}, {"smiles": "COc1cc2nc(Cl)nc(N)c2cc1OC", "Potency": "inactive"}, {"smiles": "O=C(OCCc1ccccc1)c1ccccc1", "Potency": "386 nM (active)"}, {"smiles": "CC(=O)c1ccc2c(c1)N(CCCN(C)C)c1ccccc1S2", "Potency": "inactive"}, {"smiles": "CCO[Si](CCCCl)(OCC)OCC", "Potency": "inactive"}, {"smiles": "CC(=O)[O][Al][O]C(C)=O", "Potency": "inactive"}, {"smiles": "O=C1OC(=O)C2C3C=CC(C3)C12", "note": "(stereo not given)", "Potency": "inactive"}, {"smiles": "Cc1ccc(C(=O)Oc2ccc(C(O)CNC(C)(C)C)cc2OC(=O)c2ccc(C)cc2)cc1", "note": "(stereo not given)", "Potency": "inactive"}, {"smiles": "COc1ccc2cccc(CCNC(C)=O)c2c1", "Potency": "inactive"}, {"smiles": "CCOC(=O)Cc1cccc2ccccc12", "Potency": "inactive"}, {"smiles": "NCC(=O)O", "Potency": "inactive"}, {"smiles": "c1ccc(CNCCNCc2ccccc2)cc1", "Potency": "inactive"}, {"smiles": "CN(C)c1ccc(/C=C/c2ccc([N+](=O)[O-])cc2)cc1", "Potency": "219 nM (active)"}, {"smiles": "O=C(O)c1ccc(S(=O)(=O)O)cc1C(=O)O", "Potency": "inactive"}, {"smiles": "CCOCC(O)COc1ccc(NC(=O)CC[S+](C)C)cc1", "note": "(stereo not given)", "Potency": "inactive"}, {"smiles": "CC(C)(O)c1ccc(CNC(=O)c2cccnc2Oc2ccc(F)cc2)cc1", "Potency": "inactive"}, {"smiles": "CN(Cc1ccc(C(C)(C)C)cc1)Cc1cccc2ccccc12", "Potency": "inactive"}, {"smiles": "O=[N+]([O-])c1ccc2[nH]ncc2c1", "Potency": "inactive"}, {"smiles": "CCCOC(C(=O)OC1CCN(C)CC1)(c1ccccc1)c1ccccc1", "Potency": "inactive"}, {"smiles": "OCCNCc1ccccc1", "Potency": "inactive"}, {"smiles": "C#C[C@]1(O)CC[C@H]2[C@@H]3CCc4cc(OC5CCCC5)ccc4[C@H]3CC[C@@]21C", "Potency": "inactive"}, {"smiles": "CCCCCCOC(=O)NC(=N)c1ccc(NCc2nc3cc(C(=O)N(CCC(=O)OCC)c4ccccn4)ccc3n2C)cc1", "Potency": "inactive"}, {"smiles": "NS(=O)(=O)c1ccc(N2CCCCS2(=O)=O)cc1", "Potency": "inactive"}, {"smiles": "CCC(C)O", "note": "(stereo not given)", "Potency": "inactive"}, {"smiles": "Nc1c(CC(=O)O)cccc1C(=O)c1ccc(Br)cc1", "Potency": "inactive"}, {"smiles": "CC(C)=CCC/C(C)=C/CC/C(C)=C/CO", "Potency": "inactive"}, {"smiles": "CC1OC(=O)C(C)OC1=O", "note": "(stereo not given)", "Potency": "inactive"}, {"smiles": "Cc1ccc(C(C)OC(=O)C2(C)CCC(C(=O)O)C2(C)C)cc1", "note": "(stereo not given)", "Potency": "inactive"}, {"smiles": "Nc1cc(C(=O)O)c(O)c(S(=O)(=O)O)c1", "Potency": "inactive"}, {"smiles": "Cc1[nH]c(C)c(Cl)c(=O)c1Cl", "Potency": "inactive"}, {"smiles": "CCCCc1ncc(/C=C(\\Cc2cccs2)C(=O)O)n1Cc1ccc(C(=O)O)cc1", "Potency": "inactive"}, {"smiles": "C=C(C)C(=O)OCC", "Potency": "inactive"}, {"smiles": "COc1cccc(N(C)C(=S)Oc2ccc3c(c2)CCCC3)n1", "Potency": "inactive"}, {"smiles": "CCCCC1=NC2(CCCC2)C(=O)N1Cc1ccc(-c2ccccc2-c2nn[nH]n2)cc1", "Potency": "inactive"}]}]}
